Assay outcomes (PubChem BioAssay)
This is a sample that favours compounds with a hit; in the whole collection about 2.9% have one here.
HEK293 viab – counter-screen for SNCA expression inhibitors: cell viability. HEK-293-SNCA-luc viability, GF-AFC fluorescence, 24 h. Potency, µM (doses to about 57.1 µM), for the others: at the highest dose activity change, negative = cytotoxicity, actives largely listed as cytotoxic. 150,000 tested, 0.12% active;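 also: potency is read from the fitted curve at half-maximal effect; 0% = DMSO-treated cells and -100% = medium-only wells without cells; nearly all actives have a fitted effect of over 30% in size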
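HEK-293-SNCA-luc cells (1500/well) plated 24 h, then exposed 24 h to a dilution series; GF-AFC added 30 min at 37C, fluorescence 405/540 nm; normalised to medium-only and DMSO wells, Hill fit.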
IP6K1 inhibitor – inhibitors of human IP6K1 | Q92551 | IP6K1 kinase, ADP-Glo luminescence, 2 h; active compounds read low | activity change, % (series mostly up to about 58 µM) | 140,000 tested, 0.81% active; in the data active = activity change below about -25%; also: % is scaled to controls: 0 for no effect and ±100 for the full control effect
Target sequence (Q92551 whole entry, looked up): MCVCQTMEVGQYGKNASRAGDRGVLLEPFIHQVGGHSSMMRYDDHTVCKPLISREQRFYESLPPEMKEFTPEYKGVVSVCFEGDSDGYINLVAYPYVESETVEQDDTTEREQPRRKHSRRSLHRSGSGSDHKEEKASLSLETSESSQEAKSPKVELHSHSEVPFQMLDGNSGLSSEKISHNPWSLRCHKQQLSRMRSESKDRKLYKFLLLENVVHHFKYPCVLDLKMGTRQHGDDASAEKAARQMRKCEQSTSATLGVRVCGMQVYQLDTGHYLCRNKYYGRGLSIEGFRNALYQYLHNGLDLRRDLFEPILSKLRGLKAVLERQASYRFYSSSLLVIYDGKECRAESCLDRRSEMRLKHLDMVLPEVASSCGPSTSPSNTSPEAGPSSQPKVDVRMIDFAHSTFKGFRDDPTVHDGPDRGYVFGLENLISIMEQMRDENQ
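ADP-Glo luminescence measures ADP made by human IP6K1 during a 2 h RT reaction with ATP/IP6 (mix at 1.3 mM/130 uM); top library doses 57.5 and 19.1 uM final.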
KDM5B inhibitor – KDM5B demethylase inhibition. Q9UGL1. KDM5B demethylase, FDH-coupled NADH fluorescence (FDH is formaldehyde dehydrogenase). Potency, µM (highest dose often 57.7 µM), hits mostly inhibitors. 220,000 tested, 2.6% active. AID 1347165; also: potency is read from the fitted curve at half-maximal effect; 0% is about no effect; nearly all actives have a fitted effect of over 70% in size
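Inhibition is measured as reduced NADH fluorescence generation from FDH coupling to formaldehyde release. Truncated KDM5BΔAP at 200 nM final acts on H3K4me3 peptide (12.5 µM in substrate mix) in pH 7.5 HEPES buffer with Tween-20, 30 min, room temperature.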
SNCA expr inh – inhibitors of alpha-synuclein (SNCA) gene expression. Potency, µM (titrated, usually from 57.2 µM), without a hit: top-dose activity change, negative = inhibition, hits mostly inhibitors. 140,000 tested, 0.17% active. HEK-293 SNCA-luciferase knock-in, luminescence, 24 h;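 also: potency is read from the fitted curve at half-maximal effect; plate controls were DMSO cells for no effect and cell-free wells for full effect; nearly all actives have a fitted effect of over 45% in size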
* marks the source's active call; other numbers are inactive results; i = inactive; ? = inconclusive; . = no result shown; [ ] = another dose, or the depositor's remark. Unless noted, calls follow the shape of the dose curve; as a rule, active = well fitted curve in the direction sought with a large enough effect; inconclusive = small, poorly fitted or top-dose-only effect, or another doubt; inactive = no such curve, though single readings can be large; an effect the other way counts as inactive or inconclusive.

SMILES	HEK293 viab	IP6K1 inhibitor	KDM5B inhibitor	SNCA expr inh
CCc1noc(-c2cccn3c(CNC(=O)c4cc(F)ccc4F)nnc23)n1	8%	8	28µM*	18%
CC1(C)CC(=O)C/C(=N/NC(=O)c2ccccc2I)C1	.	.	i	.
Cc1ccc(-c2ncc(NC(=O)c3cc(F)ccc3F)cn2)cc1	2%	1	28µM*	86%
Cc1cccc(-c2nocc2CCC(=O)NC2CCN(Cc3ccccc3)CC2)c1	5%	13	i	117%
CCCOCCNC(=O)c1c(C)noc1-c1ccc2c(c1)OCO2	7%	16	28µM*	18%
COc1ccc(-c2noc([C@@H]3Cc4nc[nH]c4CN3C(=O)Nc3ccccc3)n2)cc1	?	14	?	15%[87.6 µM]
Cc1ccc(C(=O)NC2CCN(c3cc(-c4cccs4)[nH]n3)CC2)cc1F	-13%	15	?	9%
Cc1noc(-c2ccc3c(c2)OCO3)c1C(=O)NCCSCc1ccccc1	-1%	-6	32µM*	3%
COc1ccc(N2CC(c3noc(-c4ccc(Cl)cc4)n3)CC2=O)cc1 (centres undefined)	-1%	12	i	-5%
COCCNC(=O)c1nc(-c2ccc([S+](C)(=O)[O-])cc2)c2ccccn12	8%	16	i	-19%
O=C(NCc1cccs1)c1ccc2nnc(-c3ccc(C(F)(F)F)cc3)n2c1	-5%	7	.	10%
CC(C)NC[C@H]1O[C@@H](CO)[C@@H](O)[C@H]1N1CCN(c2ccccn2)CC1	2%	-7	25µM*	-5%
CN1CCCCCC(O)c2cc(C(=O)NCCc3ccccn3)ccc21 (centres undefined)	7%	1	?	171%
COc1ccc(-c2ccnc3nc(CCc4ccccc4)nn23)cc1OC	4%	-15	22µM*	41%
CC(NC(=O)c1[nH]c2ccccc2c1Cl)c1cccc(F)c1 (centres undefined)	.	.	i	.
c1cncc(CN2CCc3c(sc4ncnc(N5CCOCC5)c34)C2)c1	-7%	-4	?	-26%
CN(C(=O)CCC1CCCCC1)C1(c2ccccc2Cl)CCCCC1=O (centres undefined)	.	.	i	.
O=C(NC12CC3CC(CC(C3)C1)C2)c1csc2c1CCCC2	.	.	i	.
Cc1ccc(CC(=O)NCc2nnc3c(-c4nc(C(C)C)no4)cccn23)cc1	3%	13	?	-8%
CCOC(=O)N1CCC(NC(=O)c2cc3ccc(OC)cc3[nH]2)CC1	.	.	i	.
Cc1ccc2c(n1)N(C)[C@H](CO)CCN(Cc1ccccc1Cl)C2	-1%[87.6 µM]	4	?	0%[87.6 µM]
CC(C)Cc1nc2nccc(-c3ccccc3)n2n1	2%	-6	28µM*	11%
Cc1ccc(-n2nnnc2SCC(=O)N(Cc2ccco2)C2=CCCCC2)cc1	.	.	i	.
O=C(c1cnc2ccccn2c1=O)N1CC(=O)N(C2CCCCC2)CC(OCc2ccccc2)C1 (centres undefined)	-21%	15	32µM*	13%
Cn1cc(-c2cccc(C(F)(F)F)c2)c2nc(CNc3ccccc3)cn2c1=O	-28%[87.6 µM]	3	35µM*	?
SMILES	HEK293 viab	IP6K1 inhibitor	KDM5B inhibitor	SNCA expr inh
CN(C)C[C@@H]1CN(C)C[C@H]1NC(=O)c1ccc(Br)cc1	0%	-8	i	41%
CCOc1ccc(Oc2ccc(NC(=O)c3nn(C)c(=O)c4ccccc34)cc2)cc1	.	.	i	.
Cc1cc(F)cc(CN2CCc3nc(C(=O)Nc4ccccc4)oc3CC2)c1	-6%[87.6 µM]	12	28µM*	24%[87.6 µM]
O=C1Nc2ccc(-c3cccc(C(F)(F)F)c3)cc2C(=O)N2CCN(C(=O)c3cccs3)C[C@H]12	-29%	-5	?	-24%
Cc1ccccc1-c1cc2c(ccn2C)c(C(=O)NCCc2cnc[nH]2)n1	-17%[87.6 µM]	9	40µM*	30%[87.6 µM]
CC(C(=O)NCc1nnc2ccc(-c3ccccc3)nn12)c1ccccc1 (centres undefined)	4%	14	28µM*	-17%
O=C1c2cc(N3CCOCC3)nc(-c3cnc4[nH]ccc4c3)c2CN1CC(F)(F)F	-4%[87.6 µM]	21	32µM*	-2%[87.6 µM]
CCOC(=O)c1ccc(NC(=O)C2CC(=O)N(c3n[nH]c4ccccc34)C2)cc1 (centres undefined)	5%	-1	28µM*	-12%
COc1ccccc1C(=O)N[C@@H]1CN(c2ccccn2)C[C@H]1CN(C)C	-3%	-4	28µM*	16%
O=C(CCl)Nc1ccc2c(c1)CCC2	.	.	i	.
Cn1c2c(c3ccccc31)CN(C(=O)c1ccccc1)CC2	-3%	3	?	6%
CCC1CCCCN1CCNC(=O)c1cc2c(s1)CN(C1CCCC1)C2 (centres undefined)	4%	25	14µM*	35%
Cn1nccc1-c1cc2c(ccn2C)c(C(=O)NCc2cccnc2)n1	1%[87.6 µM]	32	i	10%[87.6 µM]
CCN1CC(Nc2ccc(-c3nc(CCCc4ccccc4)no3)cn2)CC1=O (centres undefined)	7%	10	28µM*	4%
O=S(=O)(c1ccccc1)c1nc(-c2ccc(F)cc2)oc1NCc1ccccc1	-5%	10	?	40%
CC(C)Cc1nc2nccc(-c3ccc4c(c3)OCCCO4)n2n1	0%	-4	28µM*	7%
FC(F)(F)c1ccnc(N2CCC(OCc3cccnc3)CC2)n1	-14%	9	i	?
COc1ccc(C(=O)Oc2ccccc2Br)cc1Br	.	.	i	.
CC(C)NC(=O)NC1CCN(C(=O)c2ccc(-c3ncccc3C#N)cc2)CC1	11%[12.5 µM]	24	.	23%
CC(=O)Nc1ccc(CN2CCCC3(COc4ccccc4C(=O)N3)C2)cc1 (centres undefined)	0%	14	?	1%
Cc1cc(C)c(CNC(=O)c2nc(-c3ccc(CN(C)C)cc3)cc3c2ccn3C(C)C)c(=O)[nH]1	?	-8	28µM*	-6%
Cc1ccc(N=C2NN=C(c3c[nH]c(C(=O)N4CCCC4)c3)CS2)c(C)c1	.	.	i	.
COC[C@@H]1CN(c2cnccn2)C[C@H]1C(=O)NCc1ccccc1OC	-2%	19	22µM*	-4%
CN(CC(=O)NC1CCCCNC1=O)Cc1cccc(F)c1 (centres undefined)	.	.	i	.
